According to the supplement of paper PMC12024529:

test system: HEK293 WT BDD-FVIII-Gluc; experiment: secreted FVIII-Gluc luciferase Z-score vs DMSO control; higher = more FVIII-Gluc secretion; conditions: 5 µM
Description: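 Natural plant-compound library (480 compounds, ST catalogue IDs) screened on HEK293 cells stably expressing WT BDD-FVIII-Gaussia luciferase fusion at 5 µM. Secreted Gluc activity in the medium is given as a Z-score relative to DMSO controls.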

SMILES	secreted FVIII-Gluc luciferase Z-score
COc1c2ccoc2cc2oc(=O)ccc12	0.335
CO[C@H]1/C=C/O[C@@]2(C)Oc3c(C)c(O)c4c(O)c(cc(O)c4c3C2=O)NC(=O)/C(C)=C\C=C\[C@H](C)[C@H](O)[C@@H](C)[C@@H](O)[C@@H](C)[C@H](OC(C)=O)[C@@H]1C	-0.224
COc1cc(C=O)ccc1O	0.374
COc1ccc2c(OC)c3ccoc3nc2c1OC	0.816
COc1cc2oc(-c3ccccc3)cc(=O)c2cc1OC	0.82
Cn1cnc2c1c(=O)[nH]c(=O)n2C	0.889
CCc1cn(C2CC(O)C(CO)O2)c(=O)[nH]c1=O (stereo not given)	-0.382
CC1CCC2[C@](C)(CO)C(O)CC[C@]2(C)C12CCC(CO)(CCO)O2 (stereo not given in full)	0.9
O=C(O)CCCC[C@@H]1SC[C@@H]2NC(=O)N[C@@H]21	0.929
O=c1c2ccccc2oc2cc(O)c(C3COCC(CO)C(O)C(O)C3O)c(O)c12 (stereo not given)	0.341
CC(C)[C@@H](C)/C=C/[C@@H](C)[C@H]1CC[C@H]2C3=CC=C4C[C@@H](O)CC[C@]4(C)[C@H]3CC[C@]12C	0.958
C1CCN2C[C@H]3C[C@H](CN4CCCC[C@@H]34)[C@H]2C1	1.26
COc1ccccc1-c1oc2ccccc2c(=O)c1OC	1.49
C=C1C(=O)OC2C[C@@]3(C)CCCC(=C)[C@@H]3CC12 (stereo not given in full)	-0.82
COc1ccccc1CC(Cc1nc2ccccc2[nH]1)c1nc2ccccc2[nH]1 (stereo not given)	0.163
COc1c2occc2cc2ccc(=O)oc12	0.821
COc1cc2cc3c4c(cc(OC)c(OC)c4c2cc1OC)CCN3C	0.0768
CC1C(=O)OC2CC34C5CC(C(C)(C)C)C36C(OC(=O)C6O)OC4(C(=O)O5)C21O (stereo not given)	-0.604
COc1c2ccoc2nc2c(OC)c(OCC(O)C(C)(C)O)ccc12 (stereo not given)	0.695
CC1OC(OCC2OC(Oc3c(-c4ccc(O)c(O)c4)oc4cc(O)cc(O)c4c3=O)C(O)C(O)C2O)C(O)C(O)C1O (stereo not given)	-0.909

SMILES	secreted FVIII-Gluc luciferase Z-score
O=C(O)C1(O)CC(O)C(O)C(O)C1 (stereo not given)	0.456
Cc1cc2ccc(=O)oc2cc1OC[C@@H](O)C(C)(C)O	-0.00524
O=C1C=CC2=C3c4cc(O)c(O)cc4CC3(O)COC2=C1O (stereo not given)	0.729
Cc1cc(=O)oc2cc(O[C@@H]3O[C@H](C(=O)O)[C@@H](O)[C@H](O)[C@H]3O)ccc12	0.123
CC(=O)Oc1c(C)c(C)c2c(c1C)CCC(C)(CCCC(C)CCCC(C)CCCC(C)C)O2 (stereo not given)	0.728
C/C(=C\CNc1ncnc2c1ncn2C1OC(CO)C(O)C1O)CO (stereo not given)	-0.332
O=c1cc(-c2ccc(O)c(O)c2)oc2cc(O)cc(O)c12	-1.34
Nc1ncnc2c1ncn2[C@H]1C[C@H](O)[C@@H](CO)O1	1.23
CC(Cc1ccc(O)c(O)c1)C(C)Cc1ccc(O)c(O)c1 (stereo not given)	0.14
CC1=C(C2=C(C)C(C(C)C)C3=C(C(=O)C(O)C3O)C2O)C(O)C2=C(C(O)C(O)C2=O)C1C(C)C (stereo not given)	-0.542
O=c1cc(-c2ccc(O)cc2O)oc2ccccc12	0.498
CCC(=O)OCC(=O)[C@@]1(OC(=O)CC)[C@@H](C)C[C@H]2[C@@H]3CCC4=CC(=O)C=C[C@]4(C)[C@@]3(F)[C@@H](O)C[C@@]21C	3.76
COc1ccc(C(=O)C2C3C4COC(O4)C(=O)C3C3C=Cc4ccccc4N32)c(OC)c1 (stereo not given)	-0.809
CCOC(=O)CCC(=O)OC1C(OC2C(C)C(OC3CC(C)(OC)C(O)C(C)O3)C(C)C(=O)OC(CC)C(C)(O)C(O)C(C)C(=O)C(C)CC2(C)O)OC(C)CC1N(C)C (stereo not given)	0.0842
Nc1ncnc2c1ncn2C1OC(CO)C(O)C1OP(=O)(O)O (stereo not given)	-0.295
COc1ccc2oc(-c3ccccc3)c(OC)c(=O)c2c1	0.232
O=c1cc(-c2ccccc2)oc2cccc(O)c12	-0.455
O=C(CCc1ccc(O)cc1)c1c(O)cc(O)cc1O	-0.769
COc1cc2c(Cc3c4c5c(cc(OC)c(OC)c5c5c(OC)c(OC)ccc35)CCN4C)c3c4c(cc(OC)c(OC)c4c2cc1OC)CCN3C	-0.165
CC(C)=CCC[C@H](C)CCO	0.0595
